Among all 140,000 compounds or so, about 4,300 (3.1%) were called active. About 21% were inconclusive and are not listed.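 How the source made its calls: active means readout at or below -70, meaning at least 70% loss of cells showing the perinucleolar compartment, a nuclear body marking cancer cells; inconclusive means readout between -30 and a set limit; inactive means the rest.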 The entries come from a sample that favours actives as a whole.

This test is described as follows: High Content Assay for Compounds that inhibit the Assembly of the Perinucleolar Compartment.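 Further: plate controls were DMSO wells for no effect and camptothecin positive control wells for full effect.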 The note with it: PC3M PTB-GFP, PNC prevalence imaging, 16 h; at 10 µM; stronger effect = lower value. In a few lines:
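Compounds are pinned in duplicate onto adhered PC3M cells stably expressing GFP-tagged PTB and incubated 16 h at 37 C. Cells are then fixed, nuclei stained with Hoechst, and PNC-positive cells counted.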
Take `COc1ccc(NC(=O)Cn2c(=O)n(Cc3ccco3)c(=O)c3ccccc32)cc1`: the activity change (PNC), negative = inhibition was -2.68% (inactive). Regarding `CN1CCCC(OC(=O)COc2ccc(Br)cc2)C1` (stereo unspecified), the activity change (PNC), negative = inhibition was -86.4% (active). Under `OCCNCCOc1ccc(Cl)c(Cl)c1` stands 32.5% (inactive); under `CC(C)CCN1C(=O)c2ccc(C(=O)Nc3cccc(S(N)(=O)=O)c3)cc2C1=O`, -6.14% (inactive). As for `CCOC(=O)c1c(C)[nH]c(=S)c(C#N)c1-c1ccccc1`, the activity change (PNC), negative = inhibition was 32.4% (inactive). Take `O=C(COC(=O)c1c2c(nc3ccccc13)CCCC2)c1ccc(Br)s1`: the activity change (PNC), negative = inhibition was 17.9% (inactive). Next, `CCc1nnc(NC(=O)C2CC(=O)N(c3ccc4c(c3)OCCO4)C2)s1` (stereo unspecified): -107% (active); `COc1ccc(OC)c(NC(=O)Cn2c(=O)oc3ccccc32)c1`: 0.891% (inactive). Under `OCCCN1c2ccccc2Nc2nnc(-c3ccccc3)cc21` stands -15.1% (inactive). Under `O=C(COc1ccccc1F)NNC(=O)c1ccc(N2CCCCC2)c([N+](=O)[O-])c1` stands -26.5% (inactive).

Regarding `Cc1cccc(CC(=O)Nc2c3c(nn2-c2cccc(Cl)c2)CS(=O)C3)c1` (stereo unspecified), the activity change (PNC), negative = inhibition is -2.34% (inactive). Under `Cc1nn(Cc2ccccc2)c(C)c1C(=O)NCCN1C(=O)S/C(=C\c2ccc(F)cc2)C1=O` stands 37% (inactive); under `COc1ccc(NC(=S)NCC2CCN(c3ccc(OC)cc3)C2)cc1` (stereo unspecified), -116% (active); under `C/C(=N/NC(=O)c1ccc(Br)o1)c1ccc(C)o1`, -24.9% (inactive). Under `Cc1nnnn1/C(=C\c1ccccc1)C(=O)OCC(=O)N1CC2(C)CC1CC(C)(C)C2` (stereo unspecified) stands 23.1% (inactive); under `Cc1cc(=O)[nH]c(SCc2cc(Cl)ccc2OC(F)F)n1`, 4.54% (inactive); under `O=C(O)c1ccc(/C=N/NC(=O)c2ccc(Br)cc2)cc1`, -18.4% (inactive). Under `Cc1ccc(SC(=O)COc2ccc(C)c(C)c2)cc1` stands -106% (active); under `CCCCN1C(=O)c2ccc(C(=O)Nc3ccc(S(=O)(=O)N(C)C)cc3)cc2C1=O`, -17.6% (inactive); under `Cc1ccc(NC(=O)c2cccs2)cc1S(=O)(=O)N(C)C`, 22.8% (inactive). Turning to `O=C(CSc1ncnc2scc(-c3ccccc3)c12)NCc1ccc2c(c1)OCO2`, the activity change (PNC), negative = inhibition is 40.3% (inactive). Under `Cc1cc(Nc2ccccc2)n(CCC#N)n1` stands -16.1% (inactive). Under `CCOc1ccc2[nH]c(=O)c(CN(Cc3nnnn3CCc3ccccc3)CC3CCCO3)cc2c1` (stereo unspecified) stands -100% (active); under `Cc1ccc(-n2ccc(=O)c(C(=O)O)n2)cc1`, -18.4% (inactive); under `CCOC(=O)c1cccnc1NC(=O)c1ccncc1`, -1.7% (inactive).

`Cc1cc(Nc2ccccc2)nc(N)n1`: the activity change (PNC), negative = inhibition is -28.7% (inactive). Next, `COc1ccc(OCCNS(=O)(=O)Cc2ccccc2)cc1`: 21.5% (inactive). Next, `O=C(NC(CC(=O)N1CCN(c2ccccc2)CC1)c1ccccc1)c1ccccc1Cl` (stereo unspecified): -9.01% (inactive); `Cc1cc(C(=O)NNC(=S)NC(C)c2ccccc2)cs1` (stereo unspecified): 1.77% (inactive); `C[N+]1(CC(O)COc2ccccc2)CCN(C(=O)c2ccc([N+](=O)[O-])cc2)CC1` (stereo unspecified): 13% (inactive).

For `COC(=O)C1=C(C)N(C)C(C)=C(C(=O)OC)C1c1cccc(Br)c1`, the activity change (PNC), negative = inhibition is 20% (inactive). For `Cc1cc(C)cc(NC(=S)NCCc2c[nH]c3ccccc23)c1`, the activity change (PNC), negative = inhibition was 22.2% (inactive). Under `O=C(CCc1[nH]c2ccccc2c1Sc1ccccc1)N(CCO)CCO` stands 85.7% (inactive); under `CCOC(=O)c1c(NC(C)=O)sc2c(O)c(Br)ccc12`, -80.8% (active); under `COc1cc2c(cc1NC(=O)CN1CCN(S(=O)(=O)c3ccc(F)cc3)CC1)oc1ccccc12`, -22.6% (inactive). Under `COc1ccc(/C=C/C(=O)OCC(=O)Nc2cccc(Oc3ccccc3)c2)c(OC)c1` stands 25.2% (inactive); under `Cc1cc([N+](=O)[O-])nn1CC(=O)Nc1ccc(Cc2ccncc2)cc1`, -5.96% (inactive); under `CCOC(=O)C1CCc2nc3ccccc3c(=O)n21` (stereo unspecified), -123% (active).

Regarding `C/C(CC(=O)Nc1ccc(Cl)cc1)=N\NC(=O)C(=O)NCCO`, the activity change (PNC), negative = inhibition was -81.9% (active).

In the case of `COc1ccc(-c2nc(-c3ccccc3)no2)c(OC)c1`, the activity change (PNC), negative = inhibition is -102% (active). Next, `O=C(CSc1nnc(Nc2ccccc2)s1)Nc1cccnc1Cl`: -10.3% (inactive); `Cc1cccc(C(=O)OCC(=O)Nc2sc3c(c2C#N)CCC3)c1`: 5.52% (inactive); `COc1ccc(C(=O)Nc2c(Cl)cc(Cl)cc2C(=O)N2CCC(C)CC2)cc1`: -10.7% (inactive). Under `COc1ccccc1N1CCN(Cc2ccc(OC)c3ccccc23)CC1` stands -100% (active); under `Cc1cc(Oc2ccc(Cl)cc2)nc(SCC(=O)c2ccccc2)n1`, 16.7% (inactive). Under `CCOC(=O)C(C)Sc1nnc(CSc2nc3nc(C)cc(C)n3n2)o1` (stereo unspecified) stands -12% (inactive); under `CC(=O)Nc1ccc(S(=O)(=O)NCC(=O)OCc2cc(=O)oc3ccc4ccccc4c23)cc1`, -24.6% (inactive); under `COC(C(=O)Nc1ccc(C(C)=O)cc1)c1ccccc1` (stereo unspecified), -124% (active). Regarding `CO/N=C(\N)c1ccc([N+](=O)[O-])cc1`, the activity change (PNC), negative = inhibition was 28.8% (inactive). Turning to `CCOc1ccc(N2C(=O)/C(=C/c3ccc(C)o3)N(C)C2=S)cc1`, the activity change (PNC), negative = inhibition was 15.7% (inactive). For `CCc1nnc(NC(=O)CCN(c2ccc(C)cc2)S(=O)(=O)c2ccccc2)s1`, the activity change (PNC), negative = inhibition was 2.13% (inactive).

With `Cc1ccc(C(=O)OCc2nc(N)nc(Nc3ccccc3C)n2)cc1`, the activity change (PNC), negative = inhibition is -25% (inactive). Next, `CCc1nccn1S(=O)(=O)c1cccc([N+](=O)[O-])c1`: 10% (inactive); `COc1cccc(NC(=O)Cn2cnc3sc(C)c(S(=O)(=O)N4CCN(C)CC4)c3c2=O)c1`: -100% (active). Next, `CCOC(=O)C1=C(C)NC(C)=C(C(=O)OCC)C1C1=COCCO1`: 12% (inactive); `CCc1cccc(C)c1NC(=O)COC(=O)Cc1ccsc1`: -6% (inactive); `c1ccc(-c2nnc(SCc3nc4ccccc4[nH]3)o2)cc1`: 25.5% (inactive).

For `O=C(Oc1ccc([N+](=O)[O-])cc1)c1ccc2ccccc2n1`, the activity change (PNC), negative = inhibition is -25.3% (inactive). Take `COc1cc(CCC(=O)OCC(=O)Nc2cccc(S(N)(=O)=O)c2)cc(OC)c1OC`: the activity change (PNC), negative = inhibition was 17.9% (inactive).

Consider `CC(C)CC(COCc1ccc(Cl)cc1)N1CCN(C(=O)c2ccc(C(F)(F)F)cc2)CCC1=O` (stereo unspecified), for which the activity change (PNC), negative = inhibition is 49.5% (inactive). Under `CCOc1cccc(-c2nnc3sc(COc4ccc(OC)cc4)nn23)c1` stands -29.7% (inactive).

The values are drawn from PubChem BioAssay AID2417 (National Center for Advancing Translational Sciences (NCATS), 2010).
